Screens: PubChem, several laboratories
Only some compounds are listed: those with a hit (about 1.2% of all), similar ones and a draw of the others.
SKN-1 block = blocks SKN-1 activity in C. elegans. AID 624304. inhibition, % at 21.8 µM. C. elegans VP596 Pgst-4::GFP/RFP ratio, acrylamide-induced, 24 h. actives 0.49% (n = 360,000);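 active = interference check ratio from 0.5 to 1.5 plus GFP to RFP signal ratio inhibition reaching or exceeding a fixed threshold, cut at about 30% in these data, passing the limit was not always enough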
ABCB6 inh 2 = human ABCB6 transporter inhibition | Q9NP58 | K562-ABCB6 porphyrin accumulation, flow cytometry, 1 h; stronger effect = lower value | fluorescence ratio to DMSO, % at 10 µM | actives 0.19% (n = 360,000) | AID 602162;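 active = fluorescence ratio to DMSO below 75%, the collection mean minus 3 SD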;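 also: signal is porphyrin accumulated inside mitochondria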
Yeast superoxide = lowers age-related superoxide in aged yeast cells; AID 2690; S. cerevisiae aged cells, superoxide DHE fluorescence; stronger effect = lower value; superoxide response (% of plate mean), % at 10 µM; actives 0.18% (n = 330,000);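 active = superoxide response under a set limit, about three screen SD below normal, cut at about 65% in these data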;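 also: yeast aged for seven days with compound at 30 °C before DHE staining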
Platelet DG rel = platelet dense granule release activity. human platelet-rich plasma, SFLLRN dense granule ATP release, luminescence. actives 0.22% (n = 300,000). inhibition, %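 (compounds screened at 7.5 µM in platelet-rich plasma)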;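 active = mean replicate score, as percent of positive control, at or above 50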
VLA-4 inh = inhibition in a human VLA-4 binding assay; P13612; VLA-4 expressing cells, ligand binding flow cytometry; inhibition, % (about 7 µM as worked out from the volumes in the protocol); actives 0.2% (n = 330,000); in the data active = inhibition above about 50%
Target sequence (P13612 whole entry, looked up): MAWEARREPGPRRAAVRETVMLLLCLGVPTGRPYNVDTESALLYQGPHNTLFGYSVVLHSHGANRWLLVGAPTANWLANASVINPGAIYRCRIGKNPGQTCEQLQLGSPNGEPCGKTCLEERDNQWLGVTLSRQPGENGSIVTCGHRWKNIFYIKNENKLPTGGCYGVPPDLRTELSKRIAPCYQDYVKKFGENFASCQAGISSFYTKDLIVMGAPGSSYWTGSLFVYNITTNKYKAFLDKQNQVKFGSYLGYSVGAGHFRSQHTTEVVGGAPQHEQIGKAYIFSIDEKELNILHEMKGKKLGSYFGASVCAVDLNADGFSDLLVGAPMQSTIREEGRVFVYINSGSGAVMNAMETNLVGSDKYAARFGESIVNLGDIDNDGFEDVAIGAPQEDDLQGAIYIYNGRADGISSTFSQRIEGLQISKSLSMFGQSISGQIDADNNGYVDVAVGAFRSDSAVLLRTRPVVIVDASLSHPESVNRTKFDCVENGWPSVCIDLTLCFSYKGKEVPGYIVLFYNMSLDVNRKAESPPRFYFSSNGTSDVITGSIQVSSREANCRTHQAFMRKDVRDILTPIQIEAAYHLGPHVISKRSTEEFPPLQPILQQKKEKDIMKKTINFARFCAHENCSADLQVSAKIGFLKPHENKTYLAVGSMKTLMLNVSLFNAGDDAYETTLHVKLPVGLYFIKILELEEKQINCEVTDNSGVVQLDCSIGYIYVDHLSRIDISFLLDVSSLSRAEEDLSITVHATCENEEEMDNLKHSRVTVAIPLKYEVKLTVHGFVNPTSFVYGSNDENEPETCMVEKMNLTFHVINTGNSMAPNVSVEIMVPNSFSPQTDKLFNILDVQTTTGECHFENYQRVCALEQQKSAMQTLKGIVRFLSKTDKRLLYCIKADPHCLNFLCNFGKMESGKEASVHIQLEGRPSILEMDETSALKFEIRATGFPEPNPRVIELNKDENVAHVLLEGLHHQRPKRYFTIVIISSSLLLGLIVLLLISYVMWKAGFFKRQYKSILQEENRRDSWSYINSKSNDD
ABCB6 blocker 1 = inhibitors of human ABC transporter ABCB6; 700 tested, under 10 active; shares compounds with ABCB6 inh 2; K562-ABCB6 porphyrin accumulation, flow cytometry, 1 h; stronger effect = lower value; ratio response (% of DMSO), % at 10 µM; AID 602430;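 active = repeat-averaged ratio response below 75% of DMSO, the collection mean minus 3 SD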;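 also: median porphyrin fluorescence at 575 nm with 488 nm excitation from mitochondria; lower ratio means less porphyrin signal so ABCB6 inhibition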
Hits are given with their value; – = inactive; · = no result given.

SMILES | SKN-1 block | ABCB6 inh 2 | Yeast superoxide | Platelet DG rel | VLA-4 inh | ABCB6 blocker 1
COc1ccc(/C=C2/C(=O)OCc3cc(OC)c(OC)cc32)cc1 | – | 65 | – | – | – | –
COc1ccccc1-c1noc2c1C(=O)N(Cc1cn(-c3ccccc3OC)nn1)CC2 | – | – | · | · | · | ·
COC(=O)[C@@]12C[C@@H](CC(=O)NCc3ccc(OC)c(OC)c3)C(=O)N(Cc3ccc4c(c3)OCO4)C1=CCC(C)(C)C2 | – | · | · | · | · | ·
NC(N)=Nc1nc(CSCC/C(N)=N/S(N)(=O)=O)cs1 | – | 72 | – | – | – | –
COc1cccc(-c2nnc(SCC3CNC(=O)O3)n2-c2ccc(Cl)cc2)c1 (stereo unspecified) | – | 67 | – | – | – | –
CCOCCCNC(=O)C(c1ccc(Cl)cc1)N1CCN(c2ccccc2)CC1 (stereo unspecified) | – | – | – | – | – | ·
Cc1cc(F)cc(-c2cc(C(=O)NCc3ccco3)[nH]n2)c1 | – | – | · | · | · | ·
COc1ccc(C)cc1NC(=O)COCC(=O)O | – | 69 | – | – | – | –
O=C(CN1CCN(CC(=O)Nc2ccccc2C(F)(F)F)CC1)Nc1ccccc1F | – | – | – | – | – | ·
O=C(O)CCCCCN1C(=O)C2CCCCC2C1=O (stereo unspecified) | – | – | – | – | – | ·
CN(C)S(=O)(=O)c1cccc(NC(=O)COC(=O)CCSc2ccc(Cl)cc2)c1 | – | 71 | – | – | – | –
O=C(Nc1ccccc1N1CCCC1)C1CCN(C(=O)c2ccc(F)cc2)CC1 | – | – | – | – | – | ·
O=C(CC[C@H]1O[C@@H](n2cnc3c(NC(=O)c4ccccc4)ncnc32)[C@H](O)[C@@H]1O)NCCc1cc2ccccc2[nH]1 | – | – | · | · | · | ·
O=S1(=O)N[C@@H](Cc2ccccc2)COc2cccc(N3CCN(Cc4ccccc4F)CC3)c21 | – | – | · | · | · | ·
Cc1cccc(N2CCN(C(=O)c3cc(S(=O)(=O)N4CCCC4)cn3C)CC2)c1C | – | – | – | – | – | ·
CCn1c(SCC(=O)Nc2nc3ccc(OC)cc3s2)nc2c1c(=O)n(C)c(=O)n2C | – | 72 | – | – | – | –
O=C(Oc1ccccc1)c1ccc(COC(=O)c2cnccn2)cc1 | – | – | – | – | – | ·
COC(=O)c1ccc(CSc2nc3c(c(=O)[nH]2)CCC3)cc1 | – | – | · | · | · | ·
O=C(CSc1nnc(-c2ccc(F)cc2)o1)Nc1ccc(S(=O)(=O)N2CCCCCC2)cc1 | – | 31 | – | – | – | –
CC(=O)Nc1c(C)ccc(CNC(=O)COc2cc(C)ccc2C)c1C | – | 72 | – | – | – | –
Cc1ccc(F)c(S(=O)(=O)NC(=O)C2(C)CCN2C(=O)Cc2cccs2)c1 (stereo unspecified) | – | – | · | · | · | ·
COc1cc(/C=C/CNC[C@H]2O[C@@H](n3cnc4c(N)ncnc43)[C@H](O)[C@@H]2O)ccc1O | – | – | · | · | · | ·
CC1=NN(c2ccccc2)C(=O)C1CCC#N (stereo unspecified) | – | – | · | · | · | ·
COc1cccc(OCCNC(=O)CSc2ccc(C(F)(F)F)cc2[N+](=O)[O-])c1 | – | – | – | – | – | ·
CC(C)NCc1nnc(-c2ccc(Cl)cc2)o1 | – | 71 | – | – | – | –
SMILES | SKN-1 block | ABCB6 inh 2 | Yeast superoxide | Platelet DG rel | VLA-4 inh | ABCB6 blocker 1
Cc1nc(N2CCN(c3ccccc3)CC2)nc2c1C(=O)CCC2 | – | 55 | – | – | – | –
CC(C)(C)c1ccc(CC(=O)N2CCC2(C)C(=O)NS(=O)(=O)c2ccccc2Cl)cc1 (stereo unspecified) | – | – | · | · | · | –
CCCCc1c(Cc2cccc(F)c2)ncn1CCc1ccccc1OC | – | – | · | · | · | ·
Cc1ccc(NC(=O)COC(=O)CCCC2=NS(=O)(=O)c3ccccc3N2)cc1C | – | 10 | – | – | – | –
Cc1cc(N2C(=O)CC(Cc3ccccc3)C2=O)no1 (stereo unspecified) | – | 72 | – | – | – | –
O=c1ccn(Cc2ccccc2)c2ccccc12 | – | 72 | – | – | – | –
CCOC1=CC2=C(C(=O)C(Cl)=CC2=O)[C@@H]2CN(S(=O)(=O)c3ccc(C)cc3)[C@@H](c3ccccc3)[C@H]12 | – | – | · | · | · | ·
O=C(CSc1nnc(-c2ccc(F)cc2)o1)Nc1ccc(S(=O)(=O)N2CCCC2)cc1 | – | – | – | – | – | ·
O=C(Nc1ccccc1)Nc1cccc2ccccc12 | – | – | – | – | – | ·
CCCc1ccc(S(=O)(=O)NCc2nnc(SC)n2C)cc1 | – | 63 | – | – | – | –
Cc1ccc(S(=O)(=O)Cc2ccc(C(=O)N3CCC(C(N)=O)CC3)o2)cc1 | – | 55 | – | – | – | –
Cc1ccc(O)c(NC(=O)c2cc([N+](=O)[O-])ccc2Cl)c1 | – | – | – | – | – | ·
COc1ccc([C@@H]2CC(=O)[C@@H]3CN(S(=O)(=O)c4ccc(C)cc4)[C@H](c4ccccc4)C[C@@H]3N2S(=O)(=O)c2ccccc2)cc1 | – | – | · | · | · | ·
CC1(C(=O)NS(=O)(=O)c2ccccc2)CCN1C(=O)CCc1ccc(Cl)cc1Cl (stereo unspecified) | – | – | · | · | · | –
COc1ccc(S(=O)(=O)n2ccc(-c3ccc(OCCN(C)c4ccccn4)cc3)n2)cc1 | 45 | 73 | – | – | – | –
O=C(COC(=O)CCCC1=NS(=O)(=O)c2ccccc2N1)Nc1ccc(Br)cc1 | – | – | – | – | – | –
CCOC(=O)Cc1csc(NC(=O)c2cccc(OC)c2)n1 | – | – | – | – | – | ·
CCSC1=N/C(=C\c2ccc(C(=O)O)cc2)C(=O)S1 | – | – | – | – | – | ·
CCOc1ccc(C(=O)NCC(C)C)cc1 | – | 74 | – | – | – | –
O=C(O)c1ccc(CSCc2ccco2)cc1 | – | 74 | – | – | – | –
C=CCNc1nc(N2CCOCC2)nc(N2CCOCC2)n1 | – | – | – | – | – | ·
COc1ccc(-n2nnnc2SC(C)C(N)=O)cc1 (stereo unspecified) | – | – | – | – | – | ·
Clc1ccc(SCc2cc(Cl)nc(-c3ccccc3)n2)cc1 | – | – | – | – | – | ·
CC1CCCC(C)N1C(=O)COC(=O)c1cc(Br)ccc1Cl (stereo unspecified) | – | – | – | – | – | ·
Cn1c(=O)c2c(nc(NCCOc3ccc(C(C)(C)C)cc3)n2C)n(C)c1=O | – | 74 | – | – | · | –
SMILES | SKN-1 block | ABCB6 inh 2 | Yeast superoxide | Platelet DG rel | VLA-4 inh | ABCB6 blocker 1
CC(C)c1ccc([N+](=O)[O-])cc1S(=O)(=O)N1CCN(C)CC1 | – | 72 | – | – | – | –
O=C(Nc1ccc(Cl)cc1)C1=Cc2cc(Cl)ccc2OC1 | – | – | – | – | – | ·
Cc1ccccc1OCCNC(=O)CSc1ccc(C(F)(F)F)cc1[N+](=O)[O-] | – | 70 | – | – | – | –
CN(Cc1ccccc1)Cc1nc2c(c(=O)n(C)c(=O)n2C)n1Cc1ccc(F)cc1 | – | 63 | – | – | – | –
CC(CN1CCCC1)OC(=O)COc1ccccc1 (stereo unspecified) | – | 72 | – | · | – | –
COc1ccc(Cl)cc1NC(=O)COC(=O)CCCC1=NS(=O)(=O)c2ccccc2N1 | – | – | – | – | – | –
